This is an account of results in ChEMBL document CHEMBL1157539, “Thousands of chemical starting points for antimalarial lead identification” (Nature, 2010).

What is called Inhibition is the drop in the measured response relative to a control, in per cent. A higher Inhibition goes with a strong effect.

The test relates to Plasmodium falciparum. The test is described as follows: GSK_TCMDC: Inhibition of Plasmodium falciparum 3D7 in whole red blood cells, using parasite LDH activity as an index of growth. Test compounds present at 2uM. Type of test: functional.
The compound `CCn1c(C(C)C)cc2c3c(N)nc(N)nc3ccc21` registered an Inhibition of 92%.
In the case of `CCCCCCn1c(Sc2ccc(C#N)c([N+](=O)[O-])c2)nnc1-c1ccc(Cl)cc1`, the Inhibition turned out to be 93%.
`O=C(Nc1cccc([N+](=O)[O-])c1)Nc1ccc(Cl)c(C(F)(F)F)c1` showed an Inhibition of 96%.
`CC(Sc1nnc(-c2cccs2)[nH]1)C(=O)c1c[nH]c2ccccc12` (stereo unspecified) gave an Inhibition of 94%.
Compound `O=C(Nc1ccc(-c2ccccc2)cc1)Nc1cccc(Cn2nc(Cl)c(N3CCCNCC3)cc2=O)c1.O=C(O)C(F)(F)F` came in with an Inhibition of 100%.
With `Cc1cccc(-c2nc3cc(NC(=O)c4ccc([N+](=O)[O-])o4)ccc3o2)c1`, the Inhibition turned out to be 94%.
`CCNc1cc(C(=O)N[C@@H](Cc2cccc(F)c2)[C@H](O)CNC(C)CCCC(C)C)cc(N2CCCCS2(=O)=O)c1.Cl` (stereo partly specified): the Inhibition is on record as 98%.
For the compound `CNCCCn1c(N(C)C)nc2cc(-n3cnc4cc(-c5ccc(Cl)cc5)sc4c3=O)ccc21.O=C(O)C(F)(F)F`, the Inhibition came out at 86%.
Compound `COc1ccc2ccccc2c1CCCCN1CCN(CC(c2ccc(F)cc2)N2CCC2)CC1.O=C(O)C(F)(F)F` (stereo unspecified) showed an Inhibition of 98%.
In the case of `Cc1cccc2nc(-c3cccc(-c4ccc(CNCc5ccccc5)cc4)c3)[nH]c12.O=C(O)C(F)(F)F`, the Inhibition is on record as 99%.
As to `COc1cc(C)nc2ccc(NC(=O)COCC(=O)Nc3ccc4nc(C)cc(OC)c4c3)cc12`, the Inhibition is 100%.
For the compound `Cc1cccc2nc(-c3cccc(-c4ccc(CN5CCCC5CN)cc4)c3)[nH]c12.O=C(O)C(F)(F)F` (stereo unspecified), the Inhibition is 100%.
In turn, `COc1cc(SC)c(Br)cc1-c1nc2ccncc2[nH]1` showed an Inhibition of 91%.
The compound `Fc1ccc2[nH]c3c(NCCN4CCCCC4)ncnc3c2c1` had an Inhibition of 99%.
Compound `Cl.N#Cc1cccc(-c2cccc(C(=O)NC3CCC(CCN4CCc5ccc(C#N)cc5CC4)CC3)c2)c1` (stereo unspecified) had an Inhibition of 99%.
Under `Cc1cccc2nc(-c3ccc(-c4ccc(NC(=O)Nc5ccsc5)cc4)s3)[nH]c12` stands 100%.
As for `C=Cc1cc(NC(=O)N2CCc3cc(OC)c(C(F)(F)F)cc32)cc(-c2cccnc2)c1`, the Inhibition stood at 92%.
`COc1ccc2ncc(F)c([C@H](O)CN3CCC(NCc4ccc5c(c4)OCCO5)CC3)c2c1.Cl` had an Inhibition of 100%.
As for `O=C(Nc1ccc(N2CCN(Cc3cccc(F)c3)CC2)cc1)c1cccs1.O=C(O)C(F)(F)F`, the Inhibition is 95%.
Under `COc1cc2nc(N3CCC(CNC(=O)/C=C/c4ccccc4F)CC3)nc(N)c2cc1OC.Cl` stands 100%; under `Brc1ccc(Nc2ccnc3cc(-c4nccs4)ccc23)cc1Oc1ccnc2cc(-c3nccs3)ccc12`, 91%; under `COc1ccc(NC(=O)c2c(NC(=O)c3cccs3)sc3c2CCCC3)cc1`, 97%.
Compound `COc1ccc2nccc([C@@H](O)CN3CCC(NC(=O)/C=C/c4cccc(-c5ccccc5)c4)CC3)c2c1` registered an Inhibition of 98%.
Under `COc1cc2c(cc1CCNCCCCNCCc1cc3c(cc1OC)CCCC3)CCCC2.CS(=O)(=O)O` stands 100%; under `CCCNc1nc(Nc2ccccc2C)nc2ccccc12`, 95%.
Compound `O=C(Cc1cccc(Cl)c1)Nc1cccc(-c2c[nH]c3nc(Nc4ccccc4)ncc23)c1.O=C(O)C(F)(F)F` registered an Inhibition of 99%.
For the compound `CCC(C)OC(=O)C1=C(C)NC2=C(C(=O)CC(c3ccc(OC)c(OC)c3)C2)C1c1ccc(C)o1` (stereo unspecified), the Inhibition is 93%.
`NCc1cccc(-c2ccc3ccnc(N)c3c2)c1`: the Inhibition is given as 100%.
The same measure for `Cc1noc(-c2ccccc2)c1NC(=O)N1CCN(CCCCCCNC(=O)/C=C/c2ccc(Cl)c(Cl)c2)CC1`: 95%.
Under `COc1ccccc1C1CCN(C2CCC(NC(=O)c3ccc4[nH]c(-c5ccc(C)cc5)nc4c3)CC2)CC1` (stereo unspecified) stands 100%; under `Cc1nc2c(Nc3nc(-c4ccncc4)cs3)ncnc2n1-c1ccccc1Cl`, 97%; under `CCN(CC)CCN(Cc1ccc(-c2ccc(C(F)(F)F)s2)cc1)C(=O)Cn1c(CCc2cccc(F)c2F)nc(=O)c2ccccc21.O=C(O)C(O)C(O)C(=O)O`, 94%.
In turn, `CN(C)S(=O)(=O)c1ccc(N2C(=O)C3C(C2=O)C2(c4ccccc4)C(=O)C3(c3ccccc3)C(c3ccccc3)=C2c2ccccc2)cc1` (stereo unspecified) yielded an Inhibition of 92%.
For the compound `CN1CCCN(Cc2ccc(-c3ccc(NS(=O)(=O)c4cccc5cccnc45)cc3)cc2)CC1.O=C(O)C(F)(F)F`, the Inhibition came out at 99%.
In turn, `O=C(Nc1ccc(Cl)cc1)c1ccc(CN2CCCN(Cc3ccsc3)CC2)cc1.O=C(O)C(F)(F)F` gave an Inhibition of 88%.
The same measure for `Cc1cc(C(=O)Nc2ccc3c(c2)CCN3C2CCN(Cc3cccc(F)c3F)C2)no1` (stereo unspecified): 95%.
